{"source": "paper PMC7862700", "about": "“An all-to-all approach to the identification of sequence-specific readers for epigenetic DNA modifications on cytosine”", "experiment_in_all_cases": "DAPPL (digital affinity profiling via proximity ligation, sequencing); 10 mM Tris-HCl pH 7.5, 50 mM NaCl, 1 mM DTT, 4% glycerol, room temperature, 30 min; GST-TFs on glutathione beads, 16-mer random dsDNA library, 0.1% formaldehyde crosslink after washing; high values mean tight binding", "details_in_all_cases": "protein: recombinant; tags: N-terminal GST; dsDNA, one strand shown", "key": {"ETV2": {"target": "T1, ETV2 (Homo sapiens, UniProt O00321 1-342)", "T1 sequence": "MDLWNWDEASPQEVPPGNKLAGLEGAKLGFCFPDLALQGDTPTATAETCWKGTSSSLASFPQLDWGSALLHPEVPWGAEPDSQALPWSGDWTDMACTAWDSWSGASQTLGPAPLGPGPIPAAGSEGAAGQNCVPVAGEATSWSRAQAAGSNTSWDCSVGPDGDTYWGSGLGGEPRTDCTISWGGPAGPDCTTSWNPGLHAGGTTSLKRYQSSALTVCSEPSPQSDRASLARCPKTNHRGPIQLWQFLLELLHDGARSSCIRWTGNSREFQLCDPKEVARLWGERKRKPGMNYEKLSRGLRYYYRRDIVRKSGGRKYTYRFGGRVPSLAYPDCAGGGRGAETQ", "procedure,_shortened": "(§1)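 Yeast served to express human transcription factors as GST fusions, which were then captured on glutathione beads and labelled with DNA barcodes. Pooled with a tag-only sample, they were incubated with 200 nmole of a 16-mer random double-stranded DNA library for 30 min at room temperature in Tris/NaCl/DTT/glycerol buffer, washed, crosslinked with 0.1% formaldehyde, ligated by proximity, amplified by PCR and sequenced. Dividing each hexamer's read frequency for a factor by its frequency for the tag-only sample gives the binding signal.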"}, "ELF3": {"target": "T2, ELF3 (Homo sapiens, UniProt P78545 1-371)", "T2 sequence": "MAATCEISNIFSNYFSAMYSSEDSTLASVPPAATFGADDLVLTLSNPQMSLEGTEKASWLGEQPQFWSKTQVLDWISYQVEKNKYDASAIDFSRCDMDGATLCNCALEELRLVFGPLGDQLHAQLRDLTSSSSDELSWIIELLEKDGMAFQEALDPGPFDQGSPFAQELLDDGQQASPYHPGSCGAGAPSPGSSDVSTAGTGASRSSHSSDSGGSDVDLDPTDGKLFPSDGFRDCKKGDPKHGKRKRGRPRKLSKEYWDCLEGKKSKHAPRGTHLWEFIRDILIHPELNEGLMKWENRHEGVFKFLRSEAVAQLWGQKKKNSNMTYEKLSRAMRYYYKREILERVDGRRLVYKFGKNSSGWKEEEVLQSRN", "procedure,_shortened": "as §1"}, "ETV1": {"target": "ETV1 (Homo sapiens, UniProt P50549 1-477)", "sequence (P50549 whole entry)": "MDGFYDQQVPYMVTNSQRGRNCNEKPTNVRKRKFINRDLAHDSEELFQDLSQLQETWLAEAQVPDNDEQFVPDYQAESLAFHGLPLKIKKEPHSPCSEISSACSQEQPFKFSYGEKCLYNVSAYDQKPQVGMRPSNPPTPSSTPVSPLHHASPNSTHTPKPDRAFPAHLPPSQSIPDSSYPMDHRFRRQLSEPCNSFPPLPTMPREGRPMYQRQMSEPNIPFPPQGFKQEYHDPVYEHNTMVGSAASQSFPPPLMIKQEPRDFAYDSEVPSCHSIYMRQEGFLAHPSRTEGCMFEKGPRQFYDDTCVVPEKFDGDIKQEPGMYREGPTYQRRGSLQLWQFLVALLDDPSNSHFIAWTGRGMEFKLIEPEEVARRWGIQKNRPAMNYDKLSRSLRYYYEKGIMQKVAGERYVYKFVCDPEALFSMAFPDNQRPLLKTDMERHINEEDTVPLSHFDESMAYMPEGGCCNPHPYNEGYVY", "procedure,_shortened": "as §1"}, "ERF": {"target": "T3, ERF (Homo sapiens, UniProt P50548 1-548)", "T3 sequence": "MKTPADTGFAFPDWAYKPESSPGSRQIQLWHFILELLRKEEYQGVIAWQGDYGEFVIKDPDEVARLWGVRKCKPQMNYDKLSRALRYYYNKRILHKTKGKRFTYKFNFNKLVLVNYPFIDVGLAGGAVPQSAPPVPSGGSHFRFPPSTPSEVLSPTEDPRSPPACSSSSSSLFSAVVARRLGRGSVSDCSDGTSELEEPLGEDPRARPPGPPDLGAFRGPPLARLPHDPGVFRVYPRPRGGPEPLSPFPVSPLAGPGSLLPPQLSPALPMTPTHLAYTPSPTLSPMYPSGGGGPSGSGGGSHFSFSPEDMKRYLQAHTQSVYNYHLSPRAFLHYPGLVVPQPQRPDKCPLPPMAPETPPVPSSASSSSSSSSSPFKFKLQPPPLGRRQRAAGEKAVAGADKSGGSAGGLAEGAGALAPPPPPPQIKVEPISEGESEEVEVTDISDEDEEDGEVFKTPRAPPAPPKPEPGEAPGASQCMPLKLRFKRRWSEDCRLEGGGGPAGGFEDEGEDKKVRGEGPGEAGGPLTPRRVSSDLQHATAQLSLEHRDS", "procedure,_shortened": "as §1"}, "ETV3L": {"target": "T4, ETV3L (Homo sapiens, UniProt Q6ZN32 1-361)", "T4 sequence": "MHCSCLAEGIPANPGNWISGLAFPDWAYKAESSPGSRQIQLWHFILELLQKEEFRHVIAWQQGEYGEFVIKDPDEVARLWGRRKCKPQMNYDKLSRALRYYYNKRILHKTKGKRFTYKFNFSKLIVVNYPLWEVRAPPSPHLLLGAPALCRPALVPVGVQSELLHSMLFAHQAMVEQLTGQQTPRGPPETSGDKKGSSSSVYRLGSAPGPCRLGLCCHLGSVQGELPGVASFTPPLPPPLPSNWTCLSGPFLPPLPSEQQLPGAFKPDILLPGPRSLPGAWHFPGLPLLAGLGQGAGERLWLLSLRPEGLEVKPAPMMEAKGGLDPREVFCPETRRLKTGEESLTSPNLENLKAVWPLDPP", "procedure,_shortened": "as §1"}, "ETS2": {"target": "T5, ETS2 (Homo sapiens, UniProt P15036 1-469)", "T5 sequence": "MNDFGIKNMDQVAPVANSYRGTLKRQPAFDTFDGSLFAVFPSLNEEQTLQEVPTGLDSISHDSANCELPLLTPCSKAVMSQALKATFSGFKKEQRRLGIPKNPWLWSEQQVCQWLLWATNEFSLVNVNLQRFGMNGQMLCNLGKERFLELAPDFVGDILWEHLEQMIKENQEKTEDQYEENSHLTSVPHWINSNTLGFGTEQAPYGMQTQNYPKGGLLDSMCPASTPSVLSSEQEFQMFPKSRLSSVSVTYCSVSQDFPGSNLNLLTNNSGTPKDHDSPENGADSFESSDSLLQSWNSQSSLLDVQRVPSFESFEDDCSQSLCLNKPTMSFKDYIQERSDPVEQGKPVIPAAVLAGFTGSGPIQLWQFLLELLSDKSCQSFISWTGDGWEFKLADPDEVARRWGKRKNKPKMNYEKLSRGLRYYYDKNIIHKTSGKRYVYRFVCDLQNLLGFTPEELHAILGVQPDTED", "procedure,_shortened": "as §1"}, "SPDEF": {"target": "T6, SPDEF (Homo sapiens, UniProt O95238 1-335)", "T6 sequence": "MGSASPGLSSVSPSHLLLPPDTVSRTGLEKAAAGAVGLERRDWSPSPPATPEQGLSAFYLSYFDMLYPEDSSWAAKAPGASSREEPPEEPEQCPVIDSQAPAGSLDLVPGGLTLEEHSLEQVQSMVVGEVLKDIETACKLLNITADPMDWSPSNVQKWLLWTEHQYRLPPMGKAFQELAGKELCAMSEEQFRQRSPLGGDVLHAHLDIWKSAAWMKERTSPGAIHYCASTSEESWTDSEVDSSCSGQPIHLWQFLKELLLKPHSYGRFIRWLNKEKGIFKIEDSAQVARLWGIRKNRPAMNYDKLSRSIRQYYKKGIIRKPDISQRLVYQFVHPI", "procedure,_shortened": "as §1"}, "ETV7": {"target": "T7, ETV7 (Homo sapiens, UniProt Q9Y603 1-341)", "T7 sequence": "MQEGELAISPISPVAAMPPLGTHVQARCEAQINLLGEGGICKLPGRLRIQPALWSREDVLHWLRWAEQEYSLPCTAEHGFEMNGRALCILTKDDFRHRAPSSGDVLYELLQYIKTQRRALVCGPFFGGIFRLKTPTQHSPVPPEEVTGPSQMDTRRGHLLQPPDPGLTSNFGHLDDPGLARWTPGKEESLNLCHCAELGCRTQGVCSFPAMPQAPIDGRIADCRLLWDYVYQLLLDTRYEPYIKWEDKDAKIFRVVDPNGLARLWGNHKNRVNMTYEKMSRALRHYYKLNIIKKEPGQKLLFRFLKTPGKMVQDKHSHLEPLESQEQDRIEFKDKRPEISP", "procedure,_shortened": "as §1"}, "ETV3": {"target": "T8, ETV3 (Homo sapiens, UniProt P41162-2 1-143)", "T8 sequence": "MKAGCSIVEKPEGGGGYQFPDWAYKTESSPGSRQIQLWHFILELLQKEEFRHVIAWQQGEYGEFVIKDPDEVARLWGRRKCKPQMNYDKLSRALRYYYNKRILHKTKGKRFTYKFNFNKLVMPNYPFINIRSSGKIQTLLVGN", "procedure,_shortened": "as §1"}, "ETV6": {"target": "ETV6 (Homo sapiens, UniProt P41212 1-452)", "sequence (P41212 whole entry)": "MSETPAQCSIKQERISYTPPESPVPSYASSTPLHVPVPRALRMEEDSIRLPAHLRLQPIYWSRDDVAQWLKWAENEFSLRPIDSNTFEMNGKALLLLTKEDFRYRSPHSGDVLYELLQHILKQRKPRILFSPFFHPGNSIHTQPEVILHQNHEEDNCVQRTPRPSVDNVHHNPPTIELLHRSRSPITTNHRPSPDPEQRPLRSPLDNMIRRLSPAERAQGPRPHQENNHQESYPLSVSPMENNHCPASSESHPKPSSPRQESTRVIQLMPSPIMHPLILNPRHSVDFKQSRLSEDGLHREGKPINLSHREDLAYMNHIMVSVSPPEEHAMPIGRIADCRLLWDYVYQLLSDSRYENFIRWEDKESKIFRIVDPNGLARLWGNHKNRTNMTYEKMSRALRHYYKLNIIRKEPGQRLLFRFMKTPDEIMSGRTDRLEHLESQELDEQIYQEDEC", "procedure,_shortened": "as §1"}}}
{"sequence": "TCATGT", "values": [{"measurement": "binding signal", "setting": "ETV2", "result": "1.15 fold enrichment (6-mer frequency, TF over GST control)"}, {"measurement": "binding signal", "setting": "ELF3", "result": "1.04 fold enrichment (6-mer frequency, TF over GST control)"}, {"measurement": "binding signal", "setting": "ETV1", "result": "1.27 fold enrichment (6-mer frequency, TF over GST control)"}, {"measurement": "binding signal", "setting": "ERF", "result": "1.13 fold enrichment (6-mer frequency, TF over GST control)"}, {"measurement": "binding signal", "setting": "ETV3L", "result": "1.15 fold enrichment (6-mer frequency, TF over GST control)"}, {"measurement": "binding signal", "setting": "ETS2", "result": "1.11 fold enrichment (6-mer frequency, TF over GST control)"}, {"measurement": "binding signal", "setting": "SPDEF", "result": "1.12 fold enrichment (6-mer frequency, TF over GST control)"}, {"measurement": "binding signal", "setting": "ETV7", "result": "1.15 fold enrichment (6-mer frequency, TF over GST control)"}, {"measurement": "binding signal", "setting": "ETV3", "result": "1.14 fold enrichment (6-mer frequency, TF over GST control)"}, {"measurement": "binding signal", "setting": "ETV6", "result": "1.08 fold enrichment (6-mer frequency, TF over GST control)"}]}
